Measurements: PubChem BioAssay (NCI)
Compounds without any hit were thinned out: in the full panel of roughly 79,000, 15% have a hit. Activity calls are given as the source filed them. Cut-off read from the data, not from the text of the source: active = growth inhibition above about 70%; inactive = the rest.

What was measured:
[1] = NCI Yeast Anticancer Drug Screen. Data for the rad52 strain (AID 147);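 note: 0% = growth of vehicle-treated control cultures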; conditions: S. cerevisiae rad52 mutant growth inhibition, active compounds read high
Method in brief: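 Screen used a yeast mutant impaired in DNA repair. After compound exposure, growth was measured. Values reflect inhibition compared with vehicle-treated cells.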

[2] = NCI Yeast Anticancer Drug Screen. Data for the wt1 strain (AID 149);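 note: 0% = growth of vehicle-treated wt1 cultures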; conditions: S. cerevisiae wt1 strain (SPY 50644) growth inhibition, active compounds read high
Method in brief: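 Compounds are added to wt1 yeast cultures. Growth is then measured. Inhibition is expressed relative to vehicle-treated controls.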

[3] = NCI Yeast Anticancer Drug Screen. Data for the rad50EPP+ strain (AID 151);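 note: 0% = growth of vehicle-treated control cultures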; conditions: S. cerevisiae rad50 mutant strain, active compounds read high
Method in brief: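 Exposing the rad50EPP+ strain to each compound, growth was compared with vehicle-only cultures to give inhibition.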

[4] = NCI Yeast Anticancer Drug Screen. Data for the mgt1 strain (AID 153); conditions: S. cerevisiae mgt1 mutant growth inhibition, active compounds read high
Method in brief: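 Genetically defined yeast (mgt1) treated with compound; inhibition of growth expressed against vehicle-treated controls.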

[5] = NCI Yeast Anticancer Drug Screen. Data for the rad50 strain (AID 155);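 note: 0% = growth of vehicle-only cultures of the same strain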; conditions: S. cerevisiae rad50 strain growth inhibition, active compounds read high
Method in brief: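 Inhibition values express reduced yeast growth in compound-treated cultures relative to vehicle-treated controls.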

[6] = NCI Yeast Anticancer Drug Screen. Data for the mec2-1 strain (AID 157); conditions: S. cerevisiae mec2-1 strain, active compounds read high
Method in brief: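 Readout is yeast growth inhibition, normalised to vehicle-treated controls, in the mec2-1 strain exposed to compound.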

[7] = NCI Yeast Anticancer Drug Screen. Data for the rad14 strain (AID 159);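 note: 0% = growth of vehicle-treated control cultures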; conditions: S. cerevisiae rad14 strain growth inhibition, active compounds read high
Method in brief: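 A mutant yeast strain defective in DNA damage repair is treated with compound; inhibition of its growth is scored against untreated, vehicle-exposed cultures.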

[8] = NCI Yeast Anticancer Drug Screen. Data for the sgs1 mgt1 strain (AID 161);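 note: 0% = growth of cultures given vehicle only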; conditions: S. cerevisiae sgs1 mgt1 strain, active compounds read high
Method in brief: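 Compounds are added to genetically altered yeast, and growth is compared with cultures given vehicle alone to give percent inhibition.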

[9] = NCI Yeast Anticancer Drug Screen. Data for the CLN2oe strain (AID 163);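 note: 0% = growth of vehicle-only control cultures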; conditions: S. cerevisiae CLN2oe strain, active compounds read high
Method in brief: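 Values reflect how much compound exposure reduced yeast growth, referenced to vehicle-exposed cells. Assay organism is a strain with a defined genetic change affecting cell-cycle control.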

[10] = NCI Yeast Anticancer Drug Screen. Data for the cln2 rad14 strain (AID 165);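 note: 0% = growth equal to vehicle treated cultures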; conditions: S. cerevisiae cln2 rad14 strain, active compounds read high
Method in brief: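 Relative to vehicle controls, growth inhibition of compound-treated cln2 rad14 yeast was recorded.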

[11] = NCI Yeast Anticancer Drug Screen. Data for the bub3 strain (AID 167); conditions: S. cerevisiae bub3 mutant strain, active compounds read high
Method in brief: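 Steps: expose the mutant yeast strain to compound; grow alongside vehicle-treated cultures; measure growth; express inhibition against the vehicle cultures.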

[12] = NCI Yeast Anticancer Drug Screen. Data for the wt2 strain (AID 169);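 note: 0% = growth of vehicle-treated yeast cultures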; conditions: S. cerevisiae wt2 strain growth inhibition, active compounds read high
Method in brief: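 Values express reduction in yeast growth under compound treatment, referenced to vehicle-treated cells.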

[13] = NCI Yeast Anticancer Drug Screen. Data for the mlh1 strain (AID 171);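 note: 0% = growth of vehicle-treated control cultures of the same strain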; conditions: S. cerevisiae mlh1 strain growth inhibition, active compounds read high
Method in brief: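 Steps: expose the defined-mutant yeast strain to compound; expose a parallel culture to vehicle; measure growth; express compound effect as inhibition relative to the vehicle culture.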

[14] = NCI Yeast Anticancer Drug Screen. Data for the sgs1 strain (AID 173);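 note: 0% = growth of vehicle-only control cultures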; conditions: S. cerevisiae sgs1 mutant, active compounds read high
Method in brief: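 Treat defined-mutant yeast with compound; measure growth; calculate inhibition relative to vehicle-treated cells.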

[15] = NCI Yeast Anticancer Drug Screen. Data for the mlh1 rad18 strain (AID 175); conditions: S. cerevisiae mlh1 rad18 strain growth inhibition, active compounds read high
Method in brief: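 Test agents were incubated with a yeast strain of defined genotype (DNA damage repair defect). Inhibition of growth was derived by comparison with vehicle-exposed cultures.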

[16] = NCI Yeast Anticancer Drug Screen. Data for the rad18 strain (AID 177); conditions: S. cerevisiae rad18 mutant growth inhibition, active compounds read high
Method in brief: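 A genetically defined yeast mutant impaired in DNA damage repair was treated with test compounds, then its growth was measured against cultures receiving vehicle alone.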

[17] = at 5.0 µM (retest, dose inferred, filed as 0.5)
[18] = at 50.0 µM (retest, dose inferred, filed as 5.0)

Measured: growth inhibition

Cc1ccc2c(c1)C1(SC(C)C(=O)N1c1ccc(Cl)cc1)C(=O)N2 (stereo not drawn)
inactive: [1]; at 1.2 µM 0% | [1]; at 3.7 µM 4% | [1]; at 11.0 µM 16% | [2]; at 1.2 µM 0% | [2]; at 3.7 µM 5% | [2]; at 11.0 µM 4% | [2]; at 33.0 µM 55% | [3]; at 1.2 µM -2% | [3]; at 3.7 µM -1% | [3]; at 11.0 µM 1% | [3]; at 33.0 µM -2% | [3]; at 100.0 µM -3% | [4]; at 1.2 µM -5% | [4]; at 3.7 µM -6% | [4]; at 11.0 µM 3% | [5]; at 1.2 µM -2% | [5]; at 3.7 µM 1% | [5]; [17] 12% | [5]; at 11.0 µM 9% | [6]; at 1.2 µM -2% | [6]; at 3.7 µM 5% | [6]; [17] -12% | [6]; at 11.0 µM 12% | [6]; [18] 17% | [7]; at 1.2 µM -3% | [7]; at 3.7 µM 3% | [7]; at 11.0 µM 12% | [8]; [17] 8% | [9]; at 1.2 µM -1% | [9]; at 3.7 µM -11% | [9]; at 11.0 µM 4% | [10]; [17] 4% | [10]; [18] 49% | [11]; at 1.2 µM 3% | [11]; at 3.7 µM 10% | [11]; [17] 19% | [11]; at 11.0 µM 30% | [12]; at 1.2 µM -2% | [12]; at 3.7 µM 1% | [12]; at 11.0 µM 8% | [13]; at 1.2 µM -1% | [13]; at 3.7 µM 3% | [13]; at 11.0 µM 17% | [14]; at 1.2 µM 2% | [14]; at 3.7 µM 7% | [14]; at 11.0 µM 25% | [15]; [17] 51% | [16]; at 1.2 µM 4% | [16]; at 3.7 µM 17% | [16]; at 11.0 µM 54%
active: [1]; at 33.0 µM 96% | [1]; at 100.0 µM 99% | [2]; at 100.0 µM 99% | [4]; at 33.0 µM 94% | [4]; at 100.0 µM 99% | [5]; at 33.0 µM 94% | [5]; [18] 97% | [5]; at 50.0 µM 98.8% | [5]; at 100.0 µM 99% | [6]; at 33.0 µM 85% | [6]; at 50.0 µM 98.5% | [6]; at 100.0 µM 99% | [7]; at 33.0 µM 96% | [7]; at 100.0 µM 99% | [8]; [18] 94% | [8]; at 50.0 µM 99.4% | [9]; at 33.0 µM 91% | [9]; at 100.0 µM 99% | [10]; at 50.0 µM 97.7% | [11]; at 33.0 µM 90% | [11]; [18] 88% | [11]; at 50.0 µM 74.5% | [11]; at 100.0 µM 99% | [12]; at 33.0 µM 98% | [12]; at 100.0 µM 99% | [13]; at 33.0 µM 95% | [13]; at 100.0 µM 99% | [14]; at 33.0 µM 94% | [14]; at 100.0 µM 99% | [15]; [18] 98% | [15]; at 50.0 µM 99% | [16]; at 33.0 µM 97% | [16]; at 100.0 µM 98%
